Assay outcomes (PubChem BioAssay)
ALDH1A1 block: ALDH1A1 (human) enzyme inhibition; AID 1030; P00352; Purified ALDH1A1, NADH fluorescence, propionaldehyde substrate; 220,000 compounds, 7.3% hits; Potency, µM (top dose mostly 75.3 µM), for inactives: top-dose activity, negative = inhibition, actives largely listed as inhibitors;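 note: potency is the fitted concentration of half-maximal effect; plate controls were no enzyme wells and a reference inhibitor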
PNC inhibitor: blocks assembly of the perinucleolar compartment; PC3M PTB-GFP, PNC prevalence imaging, 16 h; stronger effect = lower value; activity change (PNC), negative = inhibition, % at 10 µM; 140,000 compounds, 3.1% hits; AID 2417;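 active = readout at or below -70, meaning at least 70% loss of cells showing the perinucleolar compartment, a nuclear body marking cancer cells; inconclusive = readout between -30 and a set limit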;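 note: plate controls were DMSO wells for no effect and camptothecin positive control wells for full effect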
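Read-out is percentage of cells bearing a perinucleolar compartment, from automated 20x imaging of fixed, Hoechst-stained PC3M PTB-GFP cells. Cells were seeded 4 h, then exposed 16 h to compound (23 nl of library stock) in duplicate plates.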
IMPase cell inh: IMPase inhibition in cells. P97697. CHO-M1 cells, IP1 accumulation, HTRF TR-FRET ratio. inhibition (IP1 accumulation), % at 46.1 µM. 120,000 tested, under 10 active. AID 901; active = well fitted curve in the direction sought with a large enough effect in the signal ratio, not every such curve was filed as active; inconclusive = small, poorly fitted or top-dose-only effect, or a change in a side signal; inactive = no such curve, though single readings can be large or run the other way; the % refers to the signal ratio;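 note: cells stimulated with carbachol in lithium chloride buffer; plate controls were DMSO basal wells for no effect and reference inhibitor wells for full effect; higher means more IMPase inhibition seen as more IP1 and lower FRET ratio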
Target sequence (P97697 whole entry, looked up): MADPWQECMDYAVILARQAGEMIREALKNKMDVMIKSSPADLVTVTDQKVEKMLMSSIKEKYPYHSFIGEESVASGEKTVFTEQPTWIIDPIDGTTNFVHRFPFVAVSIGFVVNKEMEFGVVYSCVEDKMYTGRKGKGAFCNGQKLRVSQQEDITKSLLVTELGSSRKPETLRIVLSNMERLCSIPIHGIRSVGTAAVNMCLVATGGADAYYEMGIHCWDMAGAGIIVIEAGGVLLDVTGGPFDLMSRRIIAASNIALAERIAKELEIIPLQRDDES
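The IP-One HTRF competitive assay in carbachol-stimulated CHO-M1 cells quantifies cellular IP1. Compounds spanned up to 46 uM final, and activity is expressed as AC50 from concentration-response fits of the ratio and donor data.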
IMPase Li inh: IMPase inhibition in cells with lithium potentiation; CHO-M1 cells, IP1 TR-FRET (IP-One), carbachol + lithium; AID 1457; 210,000 compounds, 0.35% hits; Potency, µM (top dose mostly 59.4 µM), for the others: at the highest dose activity, negative = IMPase inhibition, actives largely listed as inhibitors; active = well fitted inhibition curve with a large enough effect; inconclusive = small, poorly fitted or top-dose-only effect; inactive = no such curve, though single readings can be large or run the other way;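 note: IP1 builds up when IMPase is blocked and the TR-FRET signal falls; potency is the fitted concentration of half-maximal effect; plate controls were basal vehicle for no effect and high inhibitor control for full effect; nearly all actives have a fitted effect of over 50% in size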
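Test compounds were applied to CHO-M1 cells previously cultured for 16–30 h at 2000 per well. A small lithium amount accompanied them; after 30 min at 37C, IP1 was quantified by TR-FRET.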
HPGD inh: blocks human HPGD enzyme activity; AID 894; Potency, µM, for inactives: at the top dose activity change, negative = inhibition, actives largely listed as inhibitors; 150,000 compounds, 4.3% hits; purified HPGD, NADH fluorescence kinetic, PGE2 substrate; note: potency is the fitted concentration of half-maximal effect
Target sequence (P15428 whole entry, looked up): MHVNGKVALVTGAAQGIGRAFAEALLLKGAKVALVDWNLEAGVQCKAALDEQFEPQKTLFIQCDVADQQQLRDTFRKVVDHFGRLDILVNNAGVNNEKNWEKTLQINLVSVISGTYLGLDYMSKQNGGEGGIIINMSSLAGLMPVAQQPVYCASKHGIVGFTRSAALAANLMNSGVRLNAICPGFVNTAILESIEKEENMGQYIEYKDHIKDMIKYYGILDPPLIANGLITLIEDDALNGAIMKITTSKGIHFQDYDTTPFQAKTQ
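NADH formation kinetics: reaction with 30 uM PGE2 and 1 mM NAD+ (final), 20 nM enzyme, Tris-HCl pH 8 with Tween 20, after 15 min compound preincubation at room temperature. Fluorescence change, last versus first of five reads.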
Active calls of the source: *; ? = inconclusive; nt = not tested or not shown; [ ] = another dose, or the depositor's remark. An excerpt weighted towards active compounds, which were near 11% of everything screened. Unless noted, calls come from the whole dose curve; as a rule, active = well fitted inhibition curve with a large enough effect (not every such curve was filed as active); inconclusive = small, poorly fitted or top-dose-only effect, or another doubt; inactive = no such curve, though single readings can be large or run the other way. Unless noted, % is set by controls: 0 for no effect and ±100 for the full control effect.

SMILES | ALDH1A1 block | PNC inhibitor | IMPase cell inh | IMPase Li inh | HPGD inh
Cc1cccc(Nc2nc3c(s2)CCCC3)c1 | 20µM* | -11 | nt | 23% | -13%
Cc1ccc(C(=O)NC(=S)Nc2ccc(S(=O)(=O)N(C)c3ccccc3)cc2)cc1 | 11µM* | ? | 0 | 27%[38.3 µM] | -7%
O=C(O)COc1ccc(/C=C2\SC(=Nc3ccccc3)N(c3ccccc3)C2=O)cc1 | 18µM* | nt | nt | -11% | nt
CCOc1ccc2[nH]c(=O)c(C(c3nnnn3CC3CCCO3)N3CCc4ccccc4C3)cc2c1 (configuration not stated) | ? | -26 | 4 | -2%[38.3 µM] | ?
CCOc1ccc2cc(-c3nnc(Nc4ccccc4F)s3)c(=O)oc2c1 | nt | nt | -12 | nt | nt
COC(=O)c1ccc(NC(=O)CN2C(=O)C3C4C=CC(C4)C3C2=O)cc1 (configuration not stated) | 3% | 20 | -8 | 21%[38.3 µM] | 20µM*
Cc1ccc2cc3cc(C(=O)NCCC(C)C)oc3nc2c1 | ? | ? | 0 | 3%[38.3 µM] | ?
O=C(CSc1nccn1-c1ccccc1)c1ccc(Cl)cc1 | ? | -100* | 13 | 13%[38.3 µM] | -13%
CN(Cc1ccccc1)Cc1c(O)ccc2c(=O)c(-c3ccccc3)c(C(F)(F)F)oc12 | nt | nt | 11 | nt | nt
C(=N\n1cnnc1)/c1cccc(Oc2ccccc2)c1 | 6% | 30 | 1 | 3%[38.3 µM] | -1%
O=C(CSc1nc2ccccc2s1)NCc1ccc2c(c1)OCO2 | 14µM* | 7 | nt | 2% | 32µM*
CN(Cc1cccc(Cl)c1Cl)C(=O)c1ccc(NC(=O)CC#N)cc1 | -15% | 16 | -8 | 2% | 18µM*
CCN(C(=O)CCc1nc(-c2ccc(OC)cc2)no1)c1cc(OC)ccc1OC | -14% | 1 | 6 | 53%[38.3 µM] | 14µM*
N#C/C(=C\c1ccc(-c2cc(Cl)ccc2Cl)o1)C(=O)Nc1ccccc1C(=O)O | nt | nt | 5 | nt | nt
CC(C)(C)C(=O)N1N=C(c2ccc(NS(C)(=O)=O)cc2)CC1c1cccs1 (configuration not stated) | ? | nt | nt | 6% | nt
Cc1cc(C)c(C#N)c(SCC(=O)N(C)C2CCCCC2)n1 | 18µM* | ? | 6 | 4%[38.3 µM] | -26%
O=C(c1cnccn1)N1CCC2(CC1)CN(c1ncccn1)C2 | ? | nt | nt | 6% | ?
CCc1cccc(NC(=O)CSC2=NS(=O)(=O)c3ccccc32)c1 | ? | -5 | 2 | -6%[38.3 µM] | 22µM*
O=C(Oc1ccc(C(=S)N2CCCCC2)cc1)c1ccccc1F | 8.9µM* | nt | nt | 2% | nt
CCC(C)NC(=O)c1ccc(COc2ccccc2Cl)cc1 (configuration not stated) | 11% | 15 | 10 | 14%[38.3 µM] | 20µM*
COc1ccc(S(=O)(=O)N(CCc2ccccc2)CC(=O)N/N=C/c2ccc3c(c2)OCO3)cc1 | ? | 55 | nt | 3% | 22µM*
CCCc1cc(=O)[nH]c(SCC(=O)NC(=O)OCC)n1 | 8% | ? | 1 | -8%[38.3 µM] | -16%
CC(C)NC(=O)c1cnc(N2CCN(c3ccccn3)CC2)c2ccccc12 | 32µM* | 4 | 6 | 2%[38.3 µM] | ?
O=C(CN1C(=O)c2ccccc2S1(=O)=O)NCc1ccccc1Cl | -4% | -119* | 3 | 5% | -7%
CCOC(=O)C(Oc1ccc(=O)n(-c2ccccc2)n1)C(C)=O (configuration not stated) | 18µM* | -3 | 0 | -16%[38.3 µM] | -7%
CCOC(=O)C1=C(C)NC(C)=C(C(=O)OCC)C1c1cccs1 | 2% | 4 | nt | 7% | -11%
COc1cccc2cc(-c3ccnc(=S)[nH]3)oc12 | ? | nt | nt | 18% | nt
Cc1ccccc1Nc1nc(N)nc(COC(=O)c2cccc(S(=O)(=O)NCc3ccccc3)c2)n1 | 11% | 66 | nt | 10% | 28µM*
